Experimental data from PubChem BioAssay (NCI).
The panel holds about 83,000 compounds, 20% with a hit somewhere; the sample as a whole holds those more often.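 Treatment: one concentration, 48 hours, 96-well format. Scoring: percent growth, with anything below 10 considered active.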 The source made the active and inactive calls.

System: M14 melanoma
Experiment: NCI-60 one-dose screen, 48 h (100 = growth as untreated, 0 = no growth, -100 = all killed)
Conditions: 10 µM unless noted

Row | SMILES | growth
1 | C=C(C)COC(=O)c1ccccc1C(=O)OCC1(C)CO1 (centres undefined) | 96.5% (inactive)
2 | COc1ccc(NC(=O)COc2ccccc2)c(C(N)=O)c1 | 3.47% (active)
3 | O=c1nc(NO)[nH]c(=O)n1Cc1ccc(F)cc1 | 107% (inactive)
4 | NC(=O)c1cc(I)ccc1NC(=O)COc1ccccc1 | 0.806% (active)
5 | O=C(Nc1ccccc1O)c1ccc(NS(=O)(=O)c2cccc3cccnc23)cc1 | 41.1% (inactive)
6 | CC(=O)OC[C@H](O)[C@@]1(O)CC[C@H]2[C@@H]3CCC4=CC(=O)CC[C@]4(C)[C@H]3[C@@H](O)C[C@@]21C | 104% (inactive)
7 | COc1cc(NC(=O)COc2ccccc2)c(C(N)=O)cc1OC | 16.8% (inactive)
8 | COc1ccc(Nc2[nH]n(C3=Nc4ccccc4Sc4ccccc43)c(=O)c2C#N)cc1 | 55.9% (inactive)
9 | COc1c(Cl)ccc2c(-c3nc4cc(Cl)c(F)cc4s3)cc(=O)oc12 | 95.5% (inactive)
10 | Cn1c2ccc(Cl)cc2c2nn(C(=O)c3ccccc3)c(=O)nc21 | 98.9% (inactive)
11 | CC(=O)Nc1ccc(S(=O)(=O)N/N=C\c2ccc(Cl)c(Cl)c2)cc1 | 102% (inactive)
12 | COc1ccc(/C=C(\C#N)c2ccc(OC)cc2)cc1 | 61.9% (inactive)
13 | CCCCNNC(=O)c1ccc(Br)cc1 | 42% (inactive)
14 | CC(=O)c1cc(C)c(OC(=O)c2ccccc2)c(C)c1 | 105% (inactive)
15 | Clc1nc(-c2ccccn2)nc2sc3c(c12)CCCCCC3 | 86.8% (inactive)
16 | Cc1ccc(C(=O)Nc2ccccc2N)cc1 | 77.5% (inactive)
17 | Oc1ccccc1/C=N/Nc1nc2ccccc2s1 | 56.6% (inactive)
18 | COc1cccc(OC(=O)c2ccccc2)c1OC(=O)c1ccccc1 | 47.5% (inactive)
19 | COC(=O)c1ccc(C(=O)Nc2ccccc2N)cc1 | 83.3% (inactive)
20 | CCSc1nnc2c3cc(Br)ccc3n(C)c2n1 | 98.4% (inactive)
21 | N#CCCN1CCN(CCC#N)C1=S | 96.6% (inactive)
22 | COC(=O)/C=C1/CCC2C3CCC4=CC(=O)C(Br)CC4(C)C3C(=O)CC12C (centres undefined) | 59.9% (inactive)
23 | NC(=O)c1cc(Cl)ccc1NC(=O)COc1ccccc1 | 28.2% (inactive)
24 | CN1CCN(CCCn2c3c(sc4ncccc43)c(=O)n3nnc(-c4ccccc4)c23)CC1 | 78.4% (inactive)
